About 79,000 compounds went through this panel and 15% of them were active in at least one assay; those are over-represented in the sample as a whole. Values without a mark were called inactive. Activity calls are given as the source filed them. No stated cut-off is given here; in the data, active means growth inhibition above about 70%; inactive means the rest.
assay: NCI Yeast Anticancer Drug Screen. Data for the sgs1 mgt1 strain (AID 161);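 further: 0% = growth of cultures given vehicle only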; conditions: S. cerevisiae sgs1 mgt1 strain, at 50.0 µM, stronger effect = higher value
Outline: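 Read-out: growth inhibition vs vehicle controls. Cells: mutant yeast strain deficient in DNA damage repair.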

Structure (SMILES) | growth inhibition
CC(C)=CCNc1nc(Cl)nc2nc[nH]c12 | -59%
BrC1CC2CCCCC2CC1Br (stereo not given) | 21.4%
CC(C)OC(=O)C1CCC(=O)N1 (stereo not given) | -7.4%
COc1cc(O)c2c(c1)C(=O)c1cc(C)cc(O)c1C2=O | -18.6%
CC(=O)Oc1cc2oc([O-])c[n+]2c2ccccc12 | 22.7%
CCc1ccc2[nH]nc(CCC(=O)O)c(=O)c2c1 | -13.2%
O=c1c(Cl)cc(Cl)cn1S(=O)(=O)c1ccc([N+](=O)[O-])cc1 | 98.9% (active)
O=[N+]([O-])c1cc(O)ccc1O | 0%
CCCCC(CC)COCCC(=O)O (stereo not given) | -4.25%
CC(CC(=N)N)NC(=O)C1CCC(N)=N1 (stereo not given) | 2.15%
CCCCC(=O)N1SC(NC(=O)OC)=Nc2ccccc21 | 61.8%
COc1ccc(/C=C2/C(=O)N(c3ccccc3)N=C2C)cc1 | 17.3%
CCOC(=O)c1ccc(C#N)cc1 | -11.2%
Cc1ccc(NC(=O)C2CCN(C)CC2)cc1 | -16.7%
CCC(O)(C#CCl)CC | 10%
COc1ccc2c(c1)CC1(CC2)CCN(CCCN(C)C)CC1 | -22.2%
O=C(CCCc1ccc([N+](=O)[O-])cc1)c1ccccc1 | 1.2%
Cc1cc(C)c(/C=N/NC(=O)NN)c(C)c1 | -12.2%
CC(=O)N(C)c1ccc(N)cc1 | 24.9%
COc1cc(-c2ccc(N=Nc3ccc(N)nc3N)c(OC)c2)ccc1N=Nc1ccc(N)nc1N | 23.3%

Structure (SMILES) | growth inhibition
CCCCCCC(O)CCCCCCCCCCCO (stereo not given) | 1.05%
C=C(C)CCC[C@@H](C)C1CCC2(C)[C@@H]3CCC4C(C)(C)[C@@H](O)CC[C@@]45C[C@@]35CC[C@]12C (stereo not given in full) | 25.4%
OC(c1cc(-c2ccccc2)nc2c1ccc1ccccc12)C1CCCCN1 (stereo not given) | -17.1%
COc1ccc2c(c1)C(=O)[C@@](Nc1ccc(C=O)cc1)(OC)[C@@](OC)(c1ccc([N+](=O)[O-])cc1)O2 | 29.9%
CC(C)C1CCC(=O)CC1 | -1%
CN(C)S(=O)(=O)N1CCCc2ccccc21 | 3.55%
CCC(O)(c1ccc(OC)cc1)C(O)(CC)c1ccc(OC)cc1 (stereo not given) | 16.4%
CN1C(c2ccccc2)=C(C#N)C(=O)CC(c2ccc(Cl)cc2)N1C (stereo not given) | -4.75%
ClC(c1ccccc1)c1cccc2ccccc12 (stereo not given) | 7.7%
CCCCCCCCC(=O)OCC(=O)c1ccc(-c2ccccc2)cc1 | 3.35%
Nc1nc(N)c2c(n1)CCC(CNc1ccc(C(=O)NC(CCC(=O)O)C(=O)O)cc1)C2 (stereo not given) | 38.3%
CCCCOC(=O)C1(C(=O)OCCCC)CC1 | 1.3%
N#CCc1ccc(-c2ccccc2)cc1 | 3.3%
CC(C)NCc1ccccc1Sc1ccccc1CNC(C)C | 12.1%
C/C(=N/NC(N)=O)C1CCC(C)CC1 (stereo not given) | 21.9%
C=CCCCCCCCCC(=O)NCC1CC1 | 2.5%
Nc1ncnc2c1ncn2C1C=CC(COS(N)(=O)=O)C1 (stereo not given) | 0.7%
CCCCCCCCCCCCCCCCS(=O)(=O)N/N=C(/C)N(C)c1ccc(OC)cc1 | -6.1%
Cc1onc(-c2c(F)cccc2Cl)c1C(=O)OCc1c(F)cccc1Cl | 20.9%
CC(C)CC(CC(C)C)=NNC(N)=O | 9.05%
